An excerpt weighted towards active compounds, which were near 3.6% of everything screened.
mHTT CaM bind: mutant huntingtin-calmodulin interaction inhibitors – biochemical, AlphaScreen, primary screen; P42858; AlphaScreen His-mHTT/GST-CaM binding, luminescence; inhibition, % at 15 µM; 190,000 compounds, 3.6% hits; AID 1671202, 2021;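 note: 0% = both proteins with DMSO and 100% = one protein alone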
Pf apPOL inh: Pf-apPOL inhibitors, biochemical, fluorescence; Plasmodium falciparum apicoplast DNA polymerase (apPOL); Recombinant Pf-apPOL, molecular beacon fluorescence, 1.5 h; inhibition, % at 10 µM; 210,000 compounds, 0.25% hits; AID 1794808, 2022
An asterisk follows results filed as active. Cut-off read from the data, not from the text of the source: active = inhibition above about 50%; inactive = the rest.

What do the screens show for `CCn1cc(C(=O)N2CCN(c3ccccn3)CC2)c(=O)c2ccc(C)nc21`?
mHTT CaM bind: 3.0; Pf apPOL inh: -5.1

What do the screens show for `COc1cc(/C=C2\Cc3ccccc3C2=O)ccc1OCC(C)C`?
mHTT CaM bind: -7.0; Pf apPOL inh: -0.9

Results for Cc1ccc(C(=O)Nc2cc(F)c3[nH]c(=O)ccc3c2)cc1 ?
mHTT CaM bind: -3.4; Pf apPOL inh: -4.7

How did COCCn1cc2c3c(cccc31)CN(C(=O)c1ccccc1F)CC2 do in these assays?
mHTT CaM bind: 37.1; Pf apPOL inh: -3.8

How did CCS(=O)(=O)N1CCN(Cc2ccc(C)cc2)CC1 do in these assays?
mHTT CaM bind: 0.5; Pf apPOL inh: -5.6

Results for CC(C)(C)OC(=O)COc1ccc2c(c1)OC(=CC1=Cc3ccccc3OC1)C2=O ?
mHTT CaM bind: 8.1; Pf apPOL inh: -2.7

What do the screens show for `CCC(=O)N1CCN(c2nc3c(s2)CC(C(=O)Nc2cc(F)ccc2C)CC3)CC1` (stereo unspecified)?
mHTT CaM bind: 15.5; Pf apPOL inh: 2.6

What do the screens show for `N#CC1=C(N)C(C#N)(C#N)C(c2cccnc2)C2CCCC=C12` (stereo unspecified)?
mHTT CaM bind: 5.0; Pf apPOL inh: 7.2

Results for N#CC1=C(N)OC2=C(CC/C2=C\c2ccccc2)C1c1ccccc1 (stereo unspecified) ?
mHTT CaM bind: 90.0*; Pf apPOL inh: -0.1

What do the screens show for `CC(Cc1cccs1)NS(=O)(=O)c1ccc2c(c1)OCCO2` (stereo unspecified)?
mHTT CaM bind: -11.3; Pf apPOL inh: -3.3

How did Cc1ccc(-n2nc(C)c3c2OC(N)=C(C#N)C3c2ccccc2[N+](=O)[O-])cc1 (stereo unspecified) do in these assays?
mHTT CaM bind: 9.0; Pf apPOL inh: -2.8

Results for CC(=O)c1cccc(NC(=O)N2CC3CC(NC(=O)c4cccs4)C2C3)c1 (stereo unspecified) ?
mHTT CaM bind: 9.9; Pf apPOL inh: -10.5

How did COc1ccc(NC(=O)CSC2=NC(=O)CC(C)=N2)cc1 do in these assays?
mHTT CaM bind: -1.0; Pf apPOL inh: 76.0*

Results for Cc1cc(C)cc(NC(=O)c2c(C)sc3c(=O)n(C4CCCCC4)cnc23)c1 ?
mHTT CaM bind: -0.6; Pf apPOL inh: -1.9

Results for CCn1ccc2sc(C)c(C(=O)N3CCCCC3)c2c1=O ?
mHTT CaM bind: 8.5; Pf apPOL inh: -0.1

What do the screens show for `CCOC(=O)c1csc(NC(=O)CCS(=O)(=O)Cc2ccccc2)n1`?
mHTT CaM bind: -2.8; Pf apPOL inh: -0.5

What do the screens show for `c1ccc(-c2nnc3sc(C4CCCCC4)nn23)nc1`?
mHTT CaM bind: 4.7

How did COc1ccc(/C=c2\sc3n(c2=O)C(N)=C(C#N)C(c2ccc(OC)cc2)C=3C#N)cc1 (stereo unspecified) do in these assays?
mHTT CaM bind: 6.0; Pf apPOL inh: -5.8

How did C1CCN(CCNC2CC3CCC2C3)CC1 (stereo unspecified) do in these assays?
mHTT CaM bind: -1.2; Pf apPOL inh: -2.0

What do the screens show for `CCOC(=O)CCSCC(=O)N1N=C(c2cccs2)CC1c1ccc(C)cc1` (stereo unspecified)?
mHTT CaM bind: 51.5*; Pf apPOL inh: 1.0

How did Cc1ccc(OCC(=O)Nc2ccc(F)cc2)cc1 do in these assays?
mHTT CaM bind: -12.5; Pf apPOL inh: 1.9

What do the screens show for `CC(C)OCCCNC(=O)c1cccc(CN2C(=O)C3CCCN3C(=O)c3ccccc32)c1` (stereo unspecified)?
mHTT CaM bind: -9.0; Pf apPOL inh: -1.4

Results for NS(=O)(=O)c1ccc(NC(NC(=O)c2cccs2)C(=O)c2ccccc2)cc1 (stereo unspecified) ?
mHTT CaM bind: 11.0; Pf apPOL inh: 8.5

What do the screens show for `Cn1cnc2ccc(-c3noc(Cc4cccs4)n3)cc21`?
mHTT CaM bind: 9.1; Pf apPOL inh: 0.1

How did c1nnc2c3c4c(sc3n3cnnc3n12)CCC4 do in these assays?
mHTT CaM bind: 5.0; Pf apPOL inh: -1.5

How did O=C(CSc1cn(Cc2ccc(F)cc2)c2ccccc12)N1CCCCC1 do in these assays?
mHTT CaM bind: 31.0; Pf apPOL inh: 2.7

How did COc1cc(/C=C/c2ccc3cccc(O)c3n2)cc([N+](=O)[O-])c1O do in these assays?
mHTT CaM bind: 93.0*; Pf apPOL inh: -4.7

Results for CCOc1ccc(S(=O)(=O)NCCC2CCN(C(=O)c3ccc(C)cc3)CC2)cc1 ?
mHTT CaM bind: 61.6*; Pf apPOL inh: -3.3

Results for Cc1cc(C(=O)Nc2nnc(-c3csc(C)n3)o2)c(C)o1 ?
mHTT CaM bind: 77.6*; Pf apPOL inh: 8.8

What do the screens show for `CC(C)C(=O)N1CCc2nc3cc(-c4ccccc4Cl)[nH]n3c(=O)c2C1`?
mHTT CaM bind: 57.8*; Pf apPOL inh: 13.1

Results for O=C(Nc1cccc(N=Cc2cc(Cl)cc([N+](=O)[O-])c2O)c1)c1ccco1 ?
mHTT CaM bind: 68.0*; Pf apPOL inh: 2.2

What do the screens show for `O=C(O)c1cc(N2C(=O)/C(=C/c3ccc([N+](=O)[O-])cc3)C=C2c2ccccc2)ccc1O`?
mHTT CaM bind: 88.0*; Pf apPOL inh: -4.4

Results for Cc1ccc2c(c1)C(N1CCCN(C(=O)C(C)C)CC1)=Nc1ccccc1O2 ?
mHTT CaM bind: 20.7; Pf apPOL inh: -2.6

Results for CCc1ccccc1NC(=O)Nc1ccc2nnc(C)n2c1 ?
mHTT CaM bind: -1.4; Pf apPOL inh: 0.0

Results for O=C(c1ccccc1)N1CCN(c2[nH]ncc2-c2ccccc2)CC1 ?
mHTT CaM bind: 77.3*; Pf apPOL inh: -4.5

How did Cc1ccccc1NC1=C(N2CCOCC2)C(=O)c2ccccc2C1=O do in these assays?
mHTT CaM bind: 5.0; Pf apPOL inh: 2.5

How did N=c1c2c(-c3ccccc3)c(-c3ccccc3)n(Cc3ccco3)c2ncn1Cc1ccco1 do in these assays?
mHTT CaM bind: 99.0*; Pf apPOL inh: -1.6

Results for Cc1ccccc1NC(=O)c1csc(-c2ccc(C)n2C)n1 ?
mHTT CaM bind: -5.9; Pf apPOL inh: -5.4

Results for O=C(Cc1csc(Nc2ccc(Cl)cn2)n1)N1CCc2ccccc2C1 ?
mHTT CaM bind: 42.4; Pf apPOL inh: -2.6

How did COc1cc(O)c(C(CCN2CCCC(C)C2)c2cc(OC)c(OC)c(OC)c2)c(OC)c1 (stereo unspecified) do in these assays?
mHTT CaM bind: 8.6; Pf apPOL inh: -6.4

How did Cc1c2c(n(Cc3c(F)cccc3F)c1C(=O)NCc1ccccn1)CCCC2 do in these assays?
mHTT CaM bind: 17.4; Pf apPOL inh: -1.5

How did CNc1nc(C)c([N+](=O)[O-])c(Nc2ccc(OC)cc2)n1 do in these assays?
mHTT CaM bind: 6.0; Pf apPOL inh: -4.4

Results for CC1CCN(S(=O)(=O)N2CCCC(C(=O)NCCc3ccccc3)C2)CC1 (stereo unspecified) ?
mHTT CaM bind: -11.0; Pf apPOL inh: -16.6

Results for CCOc1ccc(-n2nc(C(=O)N3CCN(c4ccccn4)CC3)c3ccccc3c2=O)cc1 ?
mHTT CaM bind: 11.0; Pf apPOL inh: -3.8

How did CCN(CC)c1ccc(C2N(C(=O)c3ccccc3)CCN2S(=O)(=O)c2ccccc2)cc1 (stereo unspecified) do in these assays?
mHTT CaM bind: 37.0; Pf apPOL inh: 1.8

How did Cc1ccc(C)c(NC(=O)CN2CCC3(CC2)N=C(c2ccc(F)cc2)C(=O)N3)c1 do in these assays?
mHTT CaM bind: 51.3*; Pf apPOL inh: 7.6

How did COc1ccccc1C1C2=C(CC(C)(C)CC2=O)Nc2ncnn21 (stereo unspecified) do in these assays?
mHTT CaM bind: -2.0; Pf apPOL inh: -0.5

Results for Cn1c(NN)nc2sc3c(c2c1=O)CC(C)(C)OC3 ?
mHTT CaM bind: 36.1; Pf apPOL inh: -4.0

Results for COc1ccc(C(=O)N2CC3CC2CC3NS(=O)(=O)c2cccs2)c(OC)c1 (stereo unspecified) ?
mHTT CaM bind: -3.9; Pf apPOL inh: -5.5

Assay outcomes: PubChem BioAssay, University of Kansas High Throughput Screening Laboratory
